APOBEC3G inh – inhibitors of human APOBEC3G DNA deaminase | Q9HC16 | recombinant A3G, ssDNA deamination FAM/TAMRA fluorescence | inhibition, % at 20 µM | hit rate 0.28% among 330,000;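 active = inhibition of at least 40% at 20 µM, with no more than 30% in the related APOBEC3A deaminase screen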
eIF4H inh – inhibitors of RNA binding by human eIF4H; eIF4H fluorescence polarization binding assay; hit rate 0.94% among 290,000; inhibition, % at 35 µM; AID 2012;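 note: calls also rest on retests at 20 µM and on dose response follow-up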
PHOSPHO1 inh – PHOSPHO1 (human) inhibition; recombinant PHOSPHO1, absorbance phosphatase assay; AID 1565; hit rate 1.1% among 290,000; inhibition, % at 13.3 µM; in the data active = inhibition above about 60%
PABP FP inh – PABP-poly(A) binding inhibition | P11940 | PABP-poly(A) RNA binding, fluorescence polarization | calls only at 35 µM | hit rate 1% among 290,000 | AID 2014;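 note: calls also rest on retests at 20 µM and on dose response follow-up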
APOBEC3A inh – human APOBEC3A DNA deaminase inhibition | P31941 | AID 493011 | recombinant A3A, FAM/TAMRA ssDNA deamination fluorescence | inhibition, % at 20 µM | hit rate 0.41% among 330,000;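 active = at least 40% inhibition at 20 µM here, with at most 30% in a related deaminase screen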
Target sequence (P31941 whole entry, looked up): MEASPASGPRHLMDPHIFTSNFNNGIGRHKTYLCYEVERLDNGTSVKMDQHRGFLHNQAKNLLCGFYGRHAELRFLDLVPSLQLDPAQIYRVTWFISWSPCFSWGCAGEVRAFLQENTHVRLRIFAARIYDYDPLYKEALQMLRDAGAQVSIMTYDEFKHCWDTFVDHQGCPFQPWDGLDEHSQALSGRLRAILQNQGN
PABP1 MLLE inh – blocks PAM2 peptide binding to the PABP1 MLLE domain; inhibition, % at 20 µM; AID 588489; hit rate 0.36% among 360,000; P11940; GST-MLLE / FITC-PAM2 fluorescence polarization; in the data active = inhibition above about 35%, passing the limit was not always enough
Each line names hits and unclear results; the compound was inactive in the other large screens. This is a sample that favours compounds with a hit; in the whole collection about 2.6% have one here. Unless noted, the rule behind the calls is not given here.

Cc1c[n+](CC(=O)c2ccccc2)cs1	none
COC(=O)CCCC1=CC2=CC(=O)C(C)(OC(=O)c3cccs3)C(=O)C2=CN1c1ccc(OC)cc1 (stereo unspecified)	PABP FP inh active
CCOC(=O)c1c2c3c(c(Cl)ccc3[nH]c1=O)C(=O)c1ccccc1-2	none
Cc1ccc(-c2csc(N)n2)s1	PHOSPHO1 inh 71
COc1cn(-c2ccccc2)nc1C(=O)Nc1ccc(C)cc1Cl	none
Cc1ccc(C(=O)N/C(=C/c2ccco2)C(=O)NCc2ccco2)cc1	none
O=C(O)CCCN1C(=O)/C(=C/C=C/c2ccco2)SC1=S	eIF4H inh 98, PABP FP inh active
CCN(c1ccccc1)S(=O)(=O)c1ccc(Cl)c(C(=O)NC2CCN(Cc3ccccc3)CC2)c1	none (no result: APOBEC3G inh, eIF4H inh, PHOSPHO1 inh, PABP FP inh, APOBEC3A inh)
Cc1ccccc1C(=O)N1[C@@H](C(C)C)COc2cc(Br)ccc2S1(=O)=O	none (no result: APOBEC3G inh, eIF4H inh, PHOSPHO1 inh, PABP FP inh, APOBEC3A inh)
CCOCCCNC(=O)c1cn(C)c2ccc(S(=O)(=O)N3CCCCC3)cc2c1=O	none
CCOCCCn1c(=NC(=O)c2cccs2)c(C#N)cc2c(=O)n3cccc(C)c3nc21	PABP FP inh active
O=C(Nc1ccc(N2CCOCC2)cc1)c1csc(COCCO)n1	none (no result: APOBEC3G inh, eIF4H inh, PHOSPHO1 inh, PABP FP inh, APOBEC3A inh)
Nc1ccc(O)c2c1C(=O)c1ccccc1C2=O	PABP1 MLLE inh 87
Cc1cc(C(C)C)n2c(nc3ccccc32)c1C#N	none (no result: PABP1 MLLE inh)
CCOc1cccc(-c2nnc3sc(-c4ccc(C)cc4)nn23)c1	none (no result: APOBEC3G inh, APOBEC3A inh, PABP1 MLLE inh)
COc1ccc(NC(=O)CCc2nnc3ccc(NCc4ccco4)nn23)cc1	none
COc1ccc(NC(=O)c2ccco2)cc1N	eIF4H inh 92, PABP FP inh active
O=C(O)CC(C(=O)O)N1C(=O)/C(=C/C=C/c2ccco2)SC1=S (stereo unspecified)	eIF4H inh 100, PABP FP inh active
COc1ccc(/C=C/C(=O)OCC(=O)NC2CCCCC2C)c(OC)c1 (stereo unspecified)	none (no result: eIF4H inh, PHOSPHO1 inh, PABP FP inh)
NS(=O)(=O)c1cc(C(=O)OC2CCOC2=O)ccc1Cl (stereo unspecified)	none
COC(=O)C1CC(O)C(O)C(O)C1 (stereo unspecified)	none (no result: APOBEC3G inh, eIF4H inh, PHOSPHO1 inh, PABP FP inh, APOBEC3A inh)
CC(C)(CO)Nc1ncnc2onc(-c3ccc(F)cc3)c12	eIF4H inh 92, PABP FP inh active
COc1cc(CN2C[C@@H](CO)O[C@@H](n3cnc4c(N5CCN(C)CC5)ncnc43)C2)cc(OC)c1OC	none (no result: APOBEC3G inh, eIF4H inh, PHOSPHO1 inh, PABP FP inh, APOBEC3A inh)
OCC1CCCN(C(=S)Nc2ccc(OC(F)F)cc2)C1 (stereo unspecified)	none
O=C(O)c1ccc2c(c1)C(=O)N(N1C(=O)c3ccccc3C1=O)C2=O	PABP FP inh active
CCOC(=O)N1CCN(Cc2c(O)ccc3ccccc23)CC1	PABP1 MLLE inh 40
CCN1C/C(=C/c2cccs2)c2nc3ccccc3c(C(=O)O)c2C1	eIF4H inh 62, PABP FP inh active
Cc1ccc(OCC(O)CN2CCOCC2)c(C)c1 (stereo unspecified)	none
CCOc1ccc(C2C(C#N)=C(N)SC(N)=C2C#N)cc1OCC	eIF4H inh 122
CC1CCN(c2ccccc2NC(=S)NC(=O)c2ccco2)CC1	PABP1 MLLE inh 46 (no result: eIF4H inh, PHOSPHO1 inh, PABP FP inh)
O=C1S/C(=C\C=C\c2ccco2)C(=O)N1c1ccc(O)cc1	none
CN(Cc1ccc(OC(F)F)cc1)C(=O)c1ccc2nccnc2c1	none
Cc1cc(C=O)c(C)n1-c1ccc(N2CCOCC2)c([N+](=O)[O-])c1	eIF4H inh 82, PABP FP inh active
Cc1ccc(-c2nc3cnccn3c2Nc2c(C)cccc2C)o1	PABP1 MLLE inh 39
Cc1ccc(C(=O)/C=C/C(=O)c2ccc(C)cc2)cc1	PABP FP inh active (no result: eIF4H inh)
O=C(COC(=O)Cc1cccc(C(F)(F)F)c1)Nc1ccccc1	none
Cc1c(C(=O)N2CCN(Cc3ccccc3)CC2)oc2c1C(=O)CCC2	none
C=CCNC(=O)c1ccc2c(c1)N(CC)C(=O)c1ccccc1S2	none
Cc1ccc(C(=O)N/C(=C/c2ccco2)C(=O)O)cc1	eIF4H inh 87, PABP FP inh active
O=C(Nc1ccc(S(=O)(=O)N2CCOCC2)cc1)c1ccc2c(c1)OCO2	none
Cc1cccc(C(=O)Nc2cc(S(=O)(=O)N3CCOCC3)ccc2N2CCCCC2)c1	none (no result: eIF4H inh, PHOSPHO1 inh, PABP FP inh)

Assay outcomes: PubChem, Sanford-Burnham Center for Chemical Genomics
